# Assay results: PubChem BioAssay (NCATS)
# Results filed as inconclusive are left out. For some assays here: Entries with a potency or affinity are not part of this list. Active and inactive are the calls of the source.
# Experiments:
# [1] = Ebola virus entry reporter assay, green channel fluorescence
# [2] = Ebola virus entry cell assay, ratio channel
# [3] = qHTS assay to identify small molecule inhibitors of chordoma cells - UCH-1 (AID 1259355; active = well fitted curve in the direction sought with a large enough effect; an effect the other way counts as inactive or inconclusive; note: % is set by controls: 0 for no effect and ±100 for the full control effect; nearly all actives have a fitted effect of over 55% in size); conditions: UCH-1 chordoma viability, CellTiter-Glo, 48 h, combination; series mostly up to 46.1 µM
# In short: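 A 48hr growth-inhibition format: each drug tested at 15 concentrations together with added auranofin, camptothecin, doxorubicin, rubitecan and topotecan, with cell viability quantified as CellTiter-Glo luminescence.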
# [4] = qHTS assay to identify small molecule inhibitors of chordoma cells - UCH-2 (AID 1259356; active = well fitted curve in the direction sought with a large enough effect; an effect the other way counts as inactive or inconclusive; note: % is set by controls: 0 for no effect and ±100 for the full control effect); conditions: UCH-2 chordoma viability, CellTiter-Glo ATP luminescence, 48 h; series mostly up to 46.1 µM
# [5] = P-glycoprotein substrates identified in KB-8-5-11 adenocarcinoma cell line, qHTS therapeutic library screen (AID 1346987; active = well fitted curve in the direction sought with a large enough effect; an effect the other way counts as inactive or inconclusive; note: nearly all actives have a fitted effect of over 65% in size; note: potency is the fitted concentration of half-maximal effect); conditions: KB-8-5-11 (P-gp overexpressing) viability, CellTiter-Glo, 72 h; series mostly up to 44.5 µM
# In short: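 In this qHTS, P-gp-rich KB-8-5-11 cells received library compounds across a concentration range. Viability was quantified by luminescence after 72 h at 37 degree C.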
# [6] = P-glycoprotein substrates identified in KB-3-1 adenocarcinoma cell line, qHTS therapeutic library screen (AID 1346986; active = well fitted curve in the direction sought with a large enough effect; an effect the other way counts as inactive or inconclusive; note: nearly all actives have a fitted effect of over 60% in size); conditions: KB-3-1 parental cells viability, CellTiter-Glo, 72 h; series mostly up to 44.5 µM
# In short: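 Using luminescence to quantify ATP, parental and P-gp-overexpressing KB cells were compared after 72 h compound titration. KB-8-5-11 was also run with the P-gp inhibitor tariquidar.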
# [7] = High-throughput drug toxicity screening in the BPDCN cell line Gen2.2 (AID 1224824); conditions: Gen2.2 BPDCN cells; at 45.8 µM (top of the series);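 note: cells exposed to compounds for 48 h before reading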
# In short: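 CellTiter-Glo luminescence read after 48 h compound exposure at 37 C defines viability; percent activity set with DMSO as 100% and bortezomib (9.2 uM final) as 0%. 500 exponentially growing cells per well, RPMI plus 10% FBS.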
# [8] = High-throughput drug toxicity screening in the BPDCN cell line Cal-1 (AID 1224825); conditions: Cal-1 BPDCN cell viability, qHTS; at 45.8 µM (top of the series)
# In short: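 Viability of the BPDCN line Cal-1 is measured as ATP-based luminescence (CellTiter-Glo) following 48 h incubation with compounds. Percent activity uses DMSO-treated wells as 100% and 9.2 uM bortezomib as 0%.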
# [9] = qHTS assay for measurement of the activity of small molecule inhibitors on Zika virus induced Caspase-3 activity in human iPSC derived neural progenitor cells (hNPCs) (AID 1224857; active = well fitted curve in the direction sought with a large enough effect; an effect the other way counts as inactive or inconclusive; note: % of control where 0% means no effect; nearly all actives have a fitted effect of over 65% in size); conditions: hNPCs ZIKV-induced caspase-3/7, Caspase-Glo luminescence, 6 h; series mostly up to 45.7 µM
# In short: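 Cells were plated at 350 per well and grown 16 to 20 hours. Compound pretreatment lasted one hour, after which ZIKV (2 FFU/cell) was added for 6 hours. Percent inhibition was normalized between uninfected and infected controls.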
# [10] = qHTS assay for measurement of the activity of small molecule inhibitors on Zika virus induced Caspase-3 activity in human astrocytoma cells (AID 1224859; active = well fitted curve in the direction sought with a large enough effect; an effect the other way counts as inactive or inconclusive;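 note: plate controls were ZIKV-infected untreated cells for no effect and uninfected cells for full effect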); conditions: SNB-19 ZIKV-induced caspase-3/7, luminescence, 6 h; series mostly up to 45.7 µM
# In short: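 Percent inhibition of virus-induced caspase-3/7 signal is calculated against uninfected and ZIKV-infected control cells. Cells are SNB-19, infected at 2 FFU/cell for 6 h after 1 h compound exposure.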
# [11] = qHTS Screen of the MIPE 4.0 Collection Against Ewings Sarcoma (TC32) (AID 1259256; active = well fitted curve in the direction sought with a large enough effect; an effect the other way counts as inactive or inconclusive;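 note: 100% = DMSO-treated cells and 0% = medium-only wells without cells; nearly all actives have a fitted effect of over 45% in size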); conditions: TC32 Ewing sarcoma viability, CellTiter-Glo, 48 h; series mostly up to 45.8 µM
# In short: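 Measured: ATP luminescence (CellTiter-Glo) 10 min after reagent addition, following 48 h drug treatment. Relative luciferase units converted to percent activity, with no-cell wells as full and DMSO wells as zero inhibition.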
smiles,measurement,setting,value
COC(=O)[C@@H]1CC2=CC(=O)CC[C@]2(C)[C@@]23O[C@@H]2C[C@@]2(C)[C@@H](CC[C@@]24CCC(=O)O4)[C@H]13,outcome,[1],inactive
same,outcome,[2],inactive
Cc1[nH]c(=O)c(C#N)cc1-c1ccncc1,outcome,[1],inactive
same,outcome,[2],inactive
COC(=O)C1=C(C)NC(C)=C(C(=O)OC(C)C)C1c1cccc2nonc12 (configuration not stated),outcome,[1],inactive
same,outcome,[2],inactive
COCCCOc1cc(C[C@@H](C[C@H](N)[C@@H](O)C[C@H](C(=O)NCC(C)(C)C(N)=O)C(C)C)C(C)C)ccc1OC,outcome,[1],inactive
same,outcome,[2],inactive
O=C(C1CCCCC1)N1CC(=O)N2CCc3ccccc3C2C1 (configuration not stated),outcome,[1],inactive
same,outcome,[2],inactive
O=c1[nH]cnc2c1ncn2[C@H]1CC[C@@H](CO)O1,outcome,[1],inactive
same,outcome,[2],inactive
CCCC(=O)Nc1ccc(OCC(O)CNC(C)C)c(C(C)=O)c1 (configuration not stated),outcome,[1],inactive
same,outcome,[2],inactive
CC(C)NC[C@@H](O)COc1ccc(CC(N)=O)cc1,outcome,[1],inactive
same,outcome,[2],inactive
CCN(C)C(=O)Oc1cccc([C@H](C)N(C)C)c1,outcome,[1],inactive
same,outcome,[2],inactive
O=C1c2cccc3c2[C@H](CCC3)CN1[C@@H]1CN2CCC1CC2,outcome,[1],inactive
same,outcome,[2],inactive
CCCc1cc(=O)[nH]c(=S)[nH]1,outcome,[1],inactive
same,outcome,[2],inactive
CC(C)c1nc(CN(C)C(=O)N[C@H](C(=O)N[C@@H](Cc2ccccc2)C[C@H](O)[C@H](Cc2ccccc2)NC(=O)OCc2cncs2)C(C)C)cs1,outcome,[1],inactive
same,outcome,[2],inactive
CC1=NS(=O)(=O)c2cc(Cl)ccc2N1,outcome,[1],inactive
same,outcome,[2],inactive
CN1CCN(C2=Nc3cc(Cl)ccc3Nc3ccccc32)CC1,outcome,[1],inactive
same,outcome,[2],inactive
CN1C(=O)CC(C)(c2ccccc2)C1=O (configuration not stated),outcome,[1],inactive
same,outcome,[2],inactive
Cc1cccc(Nc2ccccc2C(=O)O)c1C,outcome,[1],inactive
same,outcome,[2],inactive
CO[C@@]12[C@H](COC(N)=O)C3=C(C(=O)C(C)=C(N)C3=O)N1C[C@@H]1N[C@@H]12,outcome,[1],inactive
same,outcome,[2],inactive
Cc1ccc(NC(=O)c2ccc(CN3CCN(C)CC3)cc2)cc1Nc1nccc(-c2cccnc2)n1,outcome,[1],inactive
same,AC50,[2],28.2 µM (active)
CCOC(=O)[C@H](CCc1ccccc1)N[C@@H](C)C(=O)N1[C@H](C(=O)O)C[C@@H]2CCC[C@@H]21,outcome,[1],inactive
same,outcome,[2],inactive
NNc1nncc2ccccc12,outcome,[1],inactive
same,outcome,[2],inactive
CCCCC1=NC2(CCCC2)C(=O)N1Cc1ccc(-c2ccccc2-c2nn[nH]n2)cc1,outcome,[1],inactive
same,outcome,[2],inactive
COc1cc(C(=O)NCc2ccc(OCCN(C)C)cc2)cc(OC)c1OC,outcome,[1],inactive
same,outcome,[2],inactive
O[C@@H]1CO[C@H]2[C@@H]1OC[C@@H]2O,outcome,[1],inactive
same,outcome,[2],inactive
COc1ccccc1OCC(O)CN1CCN(CC(=O)Nc2c(C)cccc2C)CC1 (configuration not stated),outcome,[1],inactive
same,outcome,[2],inactive
NCCC(O)(P(=O)(O)O)P(=O)(O)O,outcome,[1],inactive
same,outcome,[2],inactive
CS(=O)(=O)OCCCCOS(C)(=O)=O,outcome,[1],inactive
same,outcome,[2],inactive
CC(C)(C)C(=O)OCOP(=O)(COCCn1cnc2c(N)ncnc21)OCOC(=O)C(C)(C)C,outcome,[1],inactive
same,outcome,[2],inactive
CCOC(=O)c1ncn2c1CN(C)C(=O)c1cc(F)ccc1-2,outcome,[1],inactive
same,outcome,[2],inactive
COc1cc(Cc2cnc(N)nc2N)cc(OC)c1OC,outcome,[1],inactive
same,outcome,[2],inactive
O=C1OCCN1/N=C/c1ccc([N+](=O)[O-])o1,outcome,[1],inactive
same,outcome,[2],inactive
C#CCN(C)[C@H](C)Cc1ccccc1,Potency,[3],inactive
same,Potency,[4],inactive
same,Potency,[5],inactive
O=C1CC[C@@]2(O)[C@H]3Cc4ccc(O)c5c4[C@@]2(CCN3CC2CC2)[C@H]1O5,Potency,[3],inactive
same,Potency,[4],inactive
same,Potency,[6],inactive
N[C@@H](Cc1ccc(N(CCCl)CCCl)cc1)C(=O)O,Potency,[5],inactive
O=P1(NCCCl)OCCCN1CCCl (configuration not stated),outcome,[1],inactive
same,outcome,[2],inactive
same,"cell viability, % of control (lower = more cytotoxic)",[7],49.3%
same,viability (% of control),[8],20.1%
same,Potency,[9],inactive
same,outcome,[10],inactive
same,Potency,[11],inactive
same,Potency,[3],inactive
same,Potency,[4],inactive
same,Potency,[5],10.5 µM (active)
